The results in this text go back to PubChem BioAssay AID1851 (National Center for Advancing Translational Sciences (NCATS), 2009).

Where “and” joins values, the source holds several entries; their conditions need not be identical. Identical values can stand only once. Out of some 16,000 compounds screened, about 4,000 (25%) were called active. Another 26% or so got no clear call; they are omitted. Calls follow the shape of the dose curve; as a rule, active = well fitted curve in the direction sought with a large enough effect; inconclusive = small, poorly fitted or top-dose-only effect, or effect the other way; inactive = no such curve, though single readings can be large or run the other way. These entries were drawn from the full list. Some structures have more than one record in an assay (separate samples or runs), and their calls can disagree.
% is scaled to controls: 0 for no effect and ±100 for the full control effect.

The target in this test is Cytochrome P450 2C9 (Homo sapiens) (UniProt P11712). The test can be described thus: Cytochrome panel assay with activity outcomes. Conditions: recombinant CYP, pro-luciferin dealkylation, luminescence, p450-cyp2c9; series mostly up to 57.1 µM.
Sequence of Cytochrome P450 2C9 (Homo sapiens) (P11712 whole entry, looked up): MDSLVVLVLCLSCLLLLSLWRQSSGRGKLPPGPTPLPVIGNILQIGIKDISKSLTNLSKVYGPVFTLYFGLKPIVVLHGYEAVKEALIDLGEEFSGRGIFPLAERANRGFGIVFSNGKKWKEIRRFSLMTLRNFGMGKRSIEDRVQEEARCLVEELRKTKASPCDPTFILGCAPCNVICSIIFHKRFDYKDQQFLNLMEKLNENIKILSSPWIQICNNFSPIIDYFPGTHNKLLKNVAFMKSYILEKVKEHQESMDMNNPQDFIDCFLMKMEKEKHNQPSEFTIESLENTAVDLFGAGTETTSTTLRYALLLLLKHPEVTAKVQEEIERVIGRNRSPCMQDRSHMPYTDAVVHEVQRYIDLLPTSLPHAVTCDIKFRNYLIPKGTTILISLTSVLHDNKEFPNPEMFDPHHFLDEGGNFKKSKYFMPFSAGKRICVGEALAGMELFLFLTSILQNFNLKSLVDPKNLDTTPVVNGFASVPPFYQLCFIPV
For `COc1ccccc1CCn1c(=O)c(-c2cn(C)c3ccccc23)nc2cncnc21`, the AC50 is 0.316 µM (active).
On the same count and under the same terms, as for `Cc1cc2c(cc1C)NC(c1nc3ccccc3[nH]1)C1=C(CC(C)(C)CC1=O)N2` (stereo not given), the entry is “inactive”; as for `COc1ccccc1N1CCN(CCn2c(=O)[nH]c3c([nH]c4ccccc43)c2=O)CC1`, “inactive”; as for `CCCN1C(=O)C(NC(C)=O)c2cc(OC)ccc21` (stereo not given), “inactive”.
Turning to `CCOc1ncccc1C(=O)OCC(=O)Nc1cc(C)ccc1C`, the AC50 is 8.91 µM (active).
`Cc1cc2nc(C3CCCN(C(=S)Nc4ccccc4)C3)[nH]c2cc1C` (stereo not given): the AC50 entry was “inactive”.
On to `COCC(=O)N1CCC2(CCN(Cc3ccncc3)CC2)CC1`, for which the AC50 was 0.398 µM (active).
As to `c1cncc(-c2cc(-n3ccnc3)ncn2)c1`, the activity, negative = inhibition is 12.2% [at 2.29 µM] (inactive).
With `NCCNC(=O)c1ccc(Cl)cc1`, the AC50 result is “inactive”.
Same read-out and setting: the same measure for `COc1ccc(NC(=O)c2ccc(-c3ccc(-c4noc(C)n4)cc3C)cc2)cc1N1CCN(C)CC1`: “inactive and 7.94 µM (active)”; for `COc1ccccc1NC(=O)N1CCCC1C(=O)NCc1ccc2c(c1)OCO2` (stereo not given): “inactive”.
With `O=C(c1ccco1)N1CCC2(CC1)CN(Cc1cc(C(F)(F)F)cc(C(F)(F)F)c1)C2`, the AC50 result is “inactive”.
The same measure, in the same setting: the same measure for `COc1ccc(-c2nc(C#N)c(N3CCC(C(N)=O)CC3)o2)cc1OC`: “inactive”; for `O=C(CNC1CCCCCC1)Nc1ccccc1N1CCCCC1`: 28.2 µM (active); for `O=C(c1cc(Cl)c(=O)n(Cc2ccc(Cl)cc2)c1)N1CCOCC1`: “inactive”.
The same measure, in the same setting: the same measure for `CCCCSc1ccc2nc(-c3ccc(C#N)cc3)cn2c1`: 3.55 µM (active).
As to `CN(C)CCCc1cc(C(=O)Nc2ccc(-c3ccncc3)cc2)ccc1O`, the AC50 result is “inactive”.
On the same count and under the same terms, the same measure for `C[C@@H](C(=O)NCCc1c[nH]c2ccccc12)[C@H]1C[C@]1(C)[C@H](NC(=O)OCc1ccccc1)c1ccccc1`: 0.631 µM (active).
With `Cc1noc(NS(=O)(=O)c2ccc(N/C=C\C(=O)c3ccc4c(c3)OCO4)cc2)c1C`, the concentration at half-maximal activity (AC50) was 14.1 µM (active).
Same read-out and setting: the same measure for `COc1cc(/C=C(/C#N)c2nc3ccccc3[nH]2)ccc1Oc1ncccc1[N+](=O)[O-]`: 2 µM (active); for `Cc1ccc(C)c(NC(=O)C2CC(O)CN2C(=O)OC(C)(C)C)c1` (stereo not given): “inactive”; for `CCOc1cc(C)c(S(=O)(=O)Nc2ccc3cn[nH]c3c2)cc1C`: 2.82 µM (active).
The same measure, in the same setting: as for `O=C(OCc1nnc(-c2ccccc2)o1)c1ccc2c(c1)OCCO2`, the figure is 7.94 µM (active); as for `O=C(O)/C(=C/c1c(C(=O)O)[nH]c2cc(Cl)cc(Cl)c12)c1ccccc1`, “inactive”.
Same read-out and setting: the same measure for `O=C(CSc1nc2nc(-c3cccs3)cc(C(F)(F)F)c2c(=O)[nH]1)NCc1ccco1`: 0.631 µM (active).
Turning to `Oc1ccc2ccccc2c1/C=C\c1ccc2c(Br)cc(Br)c(O)c2n1`, the AC50 is 2.51 µM (active).
As for `CO[C@H]1COC(=O)[C@H](C)COC(=O)[C@@H](Cc2ccccc2)NC(=O)C/C=C\[C@H]1C`, the activity, negative = inhibition was -8.74% [at 11.4 µM] (inactive).
On the same count and under the same terms, as for `CC(=O)NCCNc1ncnc2ccc(-c3ccoc3)cc12`, the figure is 6.33% [at 2.29 µM] (inactive).
On to `O=C(O)CC[C@]1(C(=O)O)CCC(=O)c2ccccc21`, for which the activity, negative = inhibition was -1.2% [at 11.4 µM] (inactive).
Regarding `O=C(c1cnccn1)N1CCC[C@@]2(CCN(Cc3ccncc3)C2)C1`, the AC50 was 10 µM (active).
On to `CCN(CC)CCN1c2ccccc2Sc2ccc3ccccc3c21`, for which the activity, negative = inhibition was 0.978% [at 11.4 µM] (inactive).
Consider `CO[C@H]1COC(=O)C/C=C\[C@@H](C)[C@H](OC)COC(=O)[C@H]2CCCN2C(=O)C/C=C\[C@@H]1C`, for which the activity, negative = inhibition is 12.3% [at 11.4 µM] (inactive).
As for `CCOC(=O)c1ccc(NC(=O)COc2ccccc2OC)cc1`, the AC50 is 17.8 µM (active).
Same read-out and setting: the same measure for `CCC(C)C1NC(=S)N(C2CCCCC2)C1=O` (stereo not given): 3.55 µM (active); for `Cc1cccc(C)c1OC[C@H](C)N`: “inactive”; for `O=S(=O)(N/N=C/c1ccc2c(c1)OCCO2)c1ccc(Cl)cc1`: 1.41 µM (active).
The same measure, in the same setting: the same measure for `CCOC(=O)N1CCC(NC(=O)CCC(=O)N2CC(C)Oc3ccc(C)cc32)CC1` (stereo not given): “inactive”.
As for `COC(=O)c1sccc1-c1ccc(C(=O)Nc2cccnc2)o1`, the concentration at half-maximal activity (AC50) is 5.01 µM (active).
Still for that read-out and setting: as for `COc1ccc(NC(=O)CN(C)S(=O)(=O)c2ccc(Cl)cc2)c([N+](=O)[O-])c1`, the entry is “inactive”.
In the case of `Clc1cc2c(c(CSC3=NCN(CC4CC4)CN3)c1)OCOC2`, the activity, negative = inhibition was 9.58% [at 11.4 µM] (inactive).
Take `COCCn1c(=O)c(-c2ccc(OC)cc2)nc2cnc(Oc3cccc(Cl)c3)nc21`: the AC50 is 0.631 µM (active).
Turning to `CC(CCc1ccccc1)NC(=O)/C=C/c1ccccc1` (stereo not given), the AC50 is 7.08 µM (active).
For the molecule `C=CC1=C(C(=O)O)N2C(=O)[C@@H](NC(=O)/C(=N\OCC(=O)O)c3csc(N)n3)[C@@H]2SC1`, the AC50 entry was “inactive”.
The same measure, in the same setting: as for `COC(=O)[C@@]1(Cc2ccccc2)[C@H]2c3cc(C(=O)N4CCCC4)n(CC4CC4)c3C[C@H]2CN1C(=O)c1ccccc1`, the figure is 1 µM (active); as for `CC(=O)N1CCC2(CCN(Cc3ccncc3)CC2)CC1`, “inactive”; as for `COC(=O)C(NC(=O)c1ccccc1)=C1C=C(C)OC(C)=C1`, “inactive”.
`Nc1ccc(S(=O)(=O)Nc2ccccn2)cc1`: the activity, negative = inhibition was 11.1% [at 25.6 µM] (inactive).
As for `COc1ccccc1CN(Cc1cc2cc3c(cc2[nH]c1=O)OCCO3)Cc1nnnn1Cc1ccco1`, the AC50 is 12.6 µM (active).
The same measure, in the same setting: as for `Cc1cc(CSc2ccccc2)ccc1NC(=O)COc1ccccc1`, the entry is “inactive”; as for `COc1ccc(C(F)(F)F)cc1N/C=C\c1nnnn1-c1ccccc1`, 4.47 µM (active).
As for `CC(C)(N=NC(C)(C)C1=NCCN1)C1=NCCN1`, the activity, negative = inhibition was 3.47% [at 11.4 µM] (inactive).
Take `COCC(=O)N1CCC2(CC1)CCN(c1ncccn1)CC2`: the AC50 entry is “inactive”.
On the same count and under the same terms, as for `CNc1cc(CS(=O)c2ccccc2)nc(-c2ccccc2)n1` (stereo not given), the entry is “inactive”.
Turning to `C/C(CCN1CCc2nc(-c3ccccc3)c(-c3ccccc3)cc2C1)=N\OC[C@@H](O)COCc1ccco1`, the activity, negative = inhibition is -7.86% [at 11.4 µM] (inactive).
Turning to `CN(C)c1ccc(-c2ccc3ncnc(N4CCNCC4)c3c2)cc1`, the activity, negative = inhibition is 6% [at 2.29 µM] (inactive).
Take `C[N+]1(C)CCC(OC(=O)C(c2ccccc2)c2ccccc2)CC1`: the AC50 entry was “inactive”.
Still for that read-out and setting: the same measure for `COc1cccc2c(=O)c(C(=O)NCc3cccs3)c[nH]c12`: 6.31 µM (active); for `Cc1ccc(C(=O)NC(=S)NCC2CCCO2)cc1` (stereo not given): 7.94 µM (active); for `CCn1c(SCC(=O)Nc2sc3c(c2C(N)=O)CCC(C)C3)nnc1-c1ccco1` (stereo not given): 3.16 µM (active).
For the molecule `COCCn1c(=O)c(-c2ccccc2)nc2cnc(Oc3ccc(OC)cc3)nc21`, the AC50 is 10 µM (active).
In the case of `NC1=NC2(CCCCCC2)n2c(nc3ccccc32)N1`, the AC50 result was “inactive”.
For the molecule `CC(C)CO/N=C1/C[C@@H](O)[C@@H](O)[C@@H]2[C@@H]3C(=O)N([C@@H](C)c4ccccc4)C(=O)[C@H]3CC[C@H]12`, the activity, negative = inhibition is -8.59% [at 11.4 µM] (inactive).
`Cc1ccc2nc(SCc3nc4c(cnn4-c4ccccc4)c(=O)[nH]3)[nH]c2c1`: the AC50 was 4.47 µM (active).
Same read-out and setting: the same measure for `C#CCN(C)Cc1ccccc1`: “inactive”.
In the case of `CO[C@@H]1COC(=O)[C@H]2CCCN2C(=O)[C@@H](C)COC(=O)CCC[C@H]1C`, the activity, negative = inhibition was 1.93% [at 11.4 µM] (inactive).
Consider `N#Cc1ccc(CN2CCCC3(CCN(S(=O)(=O)c4ccccc4)CC3)C2)cc1`, for which the AC50 was 12.6 µM (active).
For the molecule `NNC(=O)c1ccc[n+](CCc2ccccc2)c1`, the activity, negative = inhibition is -1.12% [at 11.4 µM] (inactive).
For `CO/N=C\[C@@H](C)[C@H](OCc1ccccc1)C(C)C`, the activity, negative = inhibition was -6.92% [at 11.4 µM] (inactive).
For `COc1cc2c(cc1OC)C(C(=O)N1CCOCC1)C(c1cccs1)N(C)C2=O` (stereo not given), the AC50 entry is “inactive”.
As for `C[C@@H](C(=O)Nc1ccc2ccccc2c1)[C@H]1C[C@]1(C)[C@H](NC(=O)OCc1ccccc1)c1ccccc1`, the AC50 was 1.58 µM (active).
The same measure, in the same setting: the same measure for `COC(=O)N1CCC2(CCCN(C(=O)Nc3cccc(F)c3)C2)CC1`: “inactive”.
For `NCCNc1ncnc2ccc(Cl)cc12`, the activity, negative = inhibition was 6.44% [at 11.4 µM] (inactive).
`Cn1cccc1C(=O)N1CCC2(CCCN(c3ccccc3)C2)CC1`: the concentration at half-maximal activity (AC50) is 15.8 µM (active).
For the molecule `C[C@@H]1CCc2cc(F)cc3c(=O)c(C(=O)O)cn1c23`, the activity, negative = inhibition is 17.9% [at 25.6 µM] (inactive).
Take `COc1ncc2nc(-c3cn(C)c4ccccc34)c(=O)n(C)c2n1`: the AC50 result was “inactive”.
Still for that read-out and setting: the same measure for `O=C(Nc1ccccc1-c1nc2ccccc2[nH]1)c1ccc(S(=O)(=O)N2CCCCC2)cc1`: 2 µM (active); for `CCOc1cc(CC(=O)N[C@@H](CC(C)C)c2ccccc2N2CCCCC2)ccc1C(=O)O`: “inactive”; for `O=C(NCCCN1CCN(C2CCCCC2)CC1)Nc1ccccc1C(F)(F)F`: “inactive”.
Same read-out and setting: the same measure for `Cc1c(NC(=O)CSc2nnnn2C)c(=O)n(-c2ccccc2)n1C`: “inactive”; for `C=CCNC(=O)c1ccc2nc(-c3ccccc3)c(-c3ccccc3)nc2c1`: 14.1 µM (active).
As for `COc1ccc(Oc2ncc3nc(CCc4ccccc4)c(=O)n(C4CC4)c3n2)cc1`, the AC50 is 12.6 µM (active).
On the same count and under the same terms, as for `O=C(c1cc(C(F)(F)F)cc(C(F)(F)F)c1)N1CCC2(CCN(Cc3ccccc3)CC2)CC1`, the entry is “inactive”.
On the same count and under the same terms, the same measure for `N[C@](CC1c2ccccc2Oc2ccccc21)(C(=O)O)[C@@H]1C[C@@H]1C(=O)O`: “inactive”.
Consider `CCN1C(=O)[C@H]2[C@H]3[C@H](O)[C@H](O)C/C(=N/O[C@@H](C)c4cn([C@H](CO)Cc5ccccc5)nn4)[C@@H]3CC[C@@H]2C1=O`, for which the activity, negative = inhibition is -13.4% [at 11.4 µM] (inactive) and 2.69% [at 11.4 µM] (inactive).
On the same count and under the same terms, the same measure for `Cc1noc(C)c1-c1nccc(N2CCN(C)CC2)n1`: 14.4% [at 2.29 µM] (inactive).

For orientation: AC50 means the concentration at which the activity in the assay is half-maximal.
